# Test results as given in PubChem BioAssay (NCATS).
# Records with an inconclusive call do not appear. A call without a number means that no potency is given here. A number with no mark means an inactive call. Calls of active or inactive are those of the source. The call rests on the fitted dose curve; in most records, active means well fitted curve in the direction sought with a large enough effect; inconclusive means small, poorly fitted or top-dose-only effect, or another doubt; inactive means no such curve, though single readings can be large; an effect the other way counts as inactive or inconclusive.
# Columns and labels:
# [1] = system: Zika virus NS2B-NS3 protease (unlinked complex); assay: Confirmatory screen GU AMC qHTS for Zika virus inhibitors (AID 1347153); further: nearly all actives have a fitted effect of over 70% in size;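 on potency: enzyme at 25 nM with substrate at 10 µM below its Km of 18.3 µM; potency means the concentration at half of the fitted maximal effect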
# How it was run: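 Unlinked NS2B-NS3 complex (25 nM) in 10 mM Tris-HCl pH 8.0, 0.01% Tween 20 preincubated 15 min with compound, then 10 microM Bz-Nle-KRR-AMC (Km 18.3 µM). Fluorescence change over 15 min, normalized, Hill-fitted.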
# [2] = system: Zika virus NS2B-NS3 protease; assay: Primary screen GU AMC qHTS for Zika virus inhibitors (AID 1347154); further: nearly all actives have a fitted effect of over 70% in size; further: potency means the concentration at half of the fitted maximal effect
# How it was run: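 Unlinked Zika NS2B hydrophilic domain/NS3 protease domain noncovalent complex (25 nM final) in 10 mM Tris-HCl pH 8.0, 0.01% Tween 20, with AMC peptide substrate. Fluorescence (ex 340, em 450 nm) change over 15 min, room temperature; percent inhibition fitted to 4-parameter Hill equation.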
# [3] = Confirmatory screen GU Rhodamine qHTS for Zika virus inhibitors qHTS (AID 1347157); further: potency means the concentration at half of the fitted maximal effect; nearly all actives have a fitted effect of over 70% in size
# How it was run: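 Unlinked NS2B/NS3, 25 nM; Rhod110 peptide, 1.5 microM; compounds, up to 114 microM. Reaction run 15 min at RT in 10 mM Tris-HCl pH 8.0, 0.01% Tween 20; kinetic fluorescence change fitted with a 4-parameter Hill model.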
# [4] = system: Zika virus NS2B-NS3 protease (unlinked complex); assay: Primary screen GU Rhodamine qHTS for Zika virus inhibitors: Unlinked NS2B-NS3 protease assay (AID 1347159); further: potency means the concentration at half of the fitted maximal effect; nearly all actives have a fitted effect of over 60% in size
# How it was run: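 In dose–response format, inhibition of unlinked protease (25 nM) was measured with 1.5 microM bis-peptide Rhodamine110 substrate. Aprotinin served as the intraplate control.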
# [5] = system: Zika virus NS2B-NS3 protease (linked construct); assay: Primary screen NINDS Rhodamine qHTS for Zika virus inhibitors (AID 1347160); further: nearly all actives have a fitted effect of over 55% in size
# How it was run: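 Each compound, titrated, sat 15 min with 25 nM linked protease before 1.5 microM Rhodamine110 substrate went in. Fluorescence gain over the next 15 min, in pH 8.0 Tris with Tween 20, gave Hill-fitted curves.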
# [6] = system: Zika virus NS2B-NS3 protease (linked construct); assay: 384 well plate NINDS Rhodamine confirmatory qHTS for Zika virus inhibitors (AID 1347164); further: potency means the concentration at half of the fitted maximal effect; nearly all actives have a fitted effect of over 65% in size
# From the text: Description: Assay Submitters (PI): Avindra Nath, Ph.D., National Institute of Neurological Disorders and Stroke (NINDS), Bethesda, MD Radhakrishnan Padmanabhan, Ph.D., Georgetown University (GU), Washington D.C. Zika Virus causes congenital defects, including microcephaly and is associated with Guillain-Barre syndrome, eningoencephalitis and myelitis in infected adult. […] Using a target-based approach, we hope to establish a screening paradigm to uncover novel, cell-active NS2B-NS3 protease (Zika Virus) specific inhibitors from NCATS' collection of small molecules using qHTS. […] Four assay panel was created to identify potential Zika Virus inhibitors. Namely, (1) GU unlinked NS2B-NS3 AMC tagged protease qHTS, (2) GU unlinked NS2B-NS3 Rhodamine tagged protease qHTS, (3) NINDS linked NS2B-NS3 AMC tagged protease qHTS, (4) NINDS linked NS2B-NS3 Rhodamine tagged protease qHTS. Active compounds are validated using a secondary assay in 384 well plate format. Early Translation Branch (ETB) National Center for Advancing Translational Sciences (NCATS), Rockville, MD National Institute of Health (NIH), Bethesda, Maryland
# 384-well NINDS Rhodamine Assay: The protease was diluted to 7.5 nM, 40.9 nM, or 82 nM in assay buffer and dispensed into a 96-well PCR plate (Applied Biosystems); 20 or 22 microL was transferred to a black 384-well assay plate (final protease concentration of 5 nM, 30 nM, or 60 nM, respectively). Compounds (3 microL, 1 microM - 10 mM, DMSO) were diluted and transferred to the assay plate (final concentrations ranged from 100 nM to 1 mM). Compounds were incubated with protease for ~15 minutes. The substrate, Rhodamine 110 (Ac-LKRR-Rd; Genscript), was dissolved in DMSO to a concentration of 6 mM and further diluted into assay buffer to a working concentration of 180 microM, then dispensed into a 384-well preparation plate (Eppendorf). A multichannel repeat pipettor was used to add 3 or 5 microL of substrate to the assay plate to give a final concentration of 10 microM. The plate was incubated in the dark at room temperature. After 25 minutes, the fluorescence intensity (excitation: 485 nm, emission: 538 nm) was measured and normalized to no-enzyme and no-inhibitor controls. Aprotinin39 (VWR) was used as an intraplate control.
# [7] = ZIKV-mCherry secondary qHTS for Zika virus inhibitors (AID 1347158); further: top concentration of the series differs between compounds
# How it was run: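 Percent infection is the share of Hoechst-identified Vero nuclei with mCherry signal above 450 RFU (3 SD over negative controls). Cells were infected with recombinant ZIKV-mCherry at MOI 1 after compound addition and imaged 48–72 h later.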
# [8] = Confirmatory screen NINDS Rhodamine qHTS for Zika virus inhibitors (AID 1347161); further: nearly all actives have a fitted effect of over 60% in size; further: potency means the concentration at half of the fitted maximal effect;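 on activity change, negative = inhibition: purified Zika NS2B-NS3 protease with linked NS2B cofactor domain and Rhodamine110 peptide substrate; series mostly up to about 110 µM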
# How it was run: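 In 10 mM Tris-HCl pH 8.0 containing 0.01% Tween 20, linked NS2B-NS3 protease (25 nM final) is exposed to test compounds for 15 min. Cleavage of 1.5 microM Rhodamine110 substrate is tracked by fluorescence over 15 min.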
# [9] = system: Zika virus NS2B-NS3 protease (linked); assay: 384 well plate NINDS AMC confirmatory qHTS for Zika virus inhibitors (AID 1347163);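 further: fluorescence of AMC released from Ac-VKTGKR-AMC peptide cleaved by the protease; top concentration of the series differs between compounds; nearly all actives have a fitted effect of over 50% in size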
# How it was run: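 Fluorescence at 355/460 nm was read after 25 minutes of cleavage of 30 microM Ac-VKTGKR-AMC at room temperature, in the dark. Before substrate addition, compounds (up to 1 mM final) sat ~15 minutes with 5, 30 or 60 nM linked protease. Signals were normalized to no-enzyme and no-inhibitor wells.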
structure (smiles),measurement,setting,value
N#CC1(c2cccc(C(=O)Nc3cc(Oc4ccc5nc(NC(=O)C6CC6)sc5n4)ccc3F)c2Cl)CC1,Potency,[1],inactive
same,Potency,[2],21.5 µM (active)
same,Potency,[3],22.1 µM (active)
same,Potency,[4],22.4 µM (active)
same,Potency,[5],inactive
same,Potency,[6],50.1 µM (active)
CN1CC(=O)NC1=NC(=O)Nc1cccc(Cl)c1,Potency,[2],inactive
O=C(Nc1ncc(SCCN2CCCC2)s1)[C@]1(c2ccc(S(=O)(=O)C3CC3)cc2)C[C@@H]1C1CCCCC1,Potency,[2],inactive
C[C@H]1COC2=C1C(=O)C(=O)c1c2ccc2c1CCCC2(C)C,Potency,[1],21.5 µM (active)
same,outcome,[7],inactive
same,Potency,[8],7.84 µM (active)
Cc1ccc(NC(=O)c2cccc(N(C)C)c2)cc1NC(=O)c1ccc(O)cc1,Potency,[2],inactive
CCCCOCCOc1nc(-c2ccc(C(=O)O)c(F)c2)sc1C,Potency,[1],12.1 µM (active)
same,Potency,[8],49.3 µM (active)
O=C(Nc1ccccc1)Nc1ccc(-c2ccc(C(=O)[C@H]3CCC[C@H]3C(=O)O)cc2)cc1,Potency,[1],24.1 µM (active)
same,Potency,[8],3.92 µM (active)
same,Potency,[9],inactive
same,Potency,[6],14.1 µM (active)
Fc1ccc(C(c2ccc(F)cc2)N2CCN(CC=Cc3ccccc3)CC2)cc1,Potency,[1],inactive
same,Potency,[8],inactive
CC(=O)OCC(=O)[C@@]1(O)CC[C@H]2[C@@H]3CCC4=CC(=O)C=C[C@]4(C)[C@@H]3[C@@H](O)C[C@@]21C,Potency,[2],inactive
COc1ccc(-c2ccc3ncc4c(c3c2)n(-c2ccc(N3CCNCC3)c(C(F)(F)F)c2)c(=O)n4C)cn1,"activity, negative = inhibition",[1],-4.48% [at 5.51 µM]
same,"activity change, negative = inhibition",[8],14.2% [at 12.7 µM]
CCC[C@@H](NC(=O)[C@@H]1[C@H]2CCC[C@@H]2CN1C(=O)[C@@H](NC(=O)[C@@H](NC(=O)c1cnccn1)C1CCCCC1)C(C)(C)C)C(=O)C(=O)NC1CC1,Potency,[2],inactive
CN(C)CCOc1ccc(C(=C(CCCl)c2ccccc2)c2ccccc2)cc1,Potency,[2],inactive
C=CC[N+]1([C@H]2C[C@H]3[C@@H]4CC[C@H]5C[C@H](O)[C@@H](N6CCOCC6)C[C@]5(C)[C@@H]4CC[C@]3(C)[C@H]2OC(C)=O)CCCC1,Potency,[2],inactive
COc1ccc2cc1Oc1ccc(cc1)C[C@H]1c3cc(c(OC)cc3CCN1C)Oc1c(OC)c(OC)cc3c1[C@H](C2)N(C)CC3,Potency,[2],inactive
CSc1cccc(Nc2ncc3cc(-c4c(Cl)cccc4Cl)c(=O)n(C)c3n2)c1,Potency,[2],inactive
CC1C(=O)OC2C(O)C34C5CC(C(C)(C)C)C36C(OC(=O)C6O)OC4(C(=O)O5)C12O (centres undefined),Potency,[2],inactive
CC(C)CN(C[C@@H](O)[C@H](Cc1ccccc1)NC(=O)O[C@H]1CO[C@H]2OCC[C@H]21)S(=O)(=O)c1ccc(N)cc1,Potency,[2],inactive
CCC(=O)OCC(=O)[C@@]1(OC(=O)CC)[C@@H](C)C[C@@H]2[C@H]3CCC4=CC(=O)C=C[C@]4(C)[C@@]3(F)[C@@H](O)C[C@@]21C,Potency,[2],inactive
O=C1CN2Cc3c(ccc(Cl)c3Cl)N=C2N1,Potency,[2],inactive
CN[C@H]1[C@@H](O[C@@H]2[C@H](O[C@@H]3[C@@H](O)[C@@H](O)[C@@H](N=C(N)N)[C@@H](O)[C@@H]3N=C(N)N)O[C@H](C)[C@@]2(O)C=O)O[C@@H](CO)[C@@H](O)[C@H]1O,Potency,[2],inactive
CCCCN(CCCC)CC(O)c1cc(Cl)cc2c1-c1ccc(Cl)cc1C2=Cc1ccc(Cl)cc1 (centres undefined),Potency,[2],inactive
CCNC(=O)[C@H]1O[C@@H](n2cnc3c(N)nc(NCCc4ccc(CCC(=O)O)cc4)nc32)[C@H](O)[C@H]1O,Potency,[2],inactive
CN(C(Cc1ccc(OS(=O)(=O)c2cccc3cnccc23)cc1)C(=O)N1CCN(c2ccccc2)CC1)S(=O)(=O)c1cccc2cnccc12 (centres undefined),Potency,[2],inactive
C[C@H]1[C@H](O)O[C@@H]2O[C@@]3(C)CC[C@@H]4[C@H](C)CC[C@@H]1[C@@]24OO3,Potency,[2],inactive
COc1cc2c(cc1OC)[C@@H]1Cc3ccc(OC)c(OC)c3CN1CC2,Potency,[2],inactive
C[C@]12CC[C@@H]3c4ccc(O)cc4CC[C@H]3[C@H]1[C@@H](O)[C@@H](O)[C@H]2O,Potency,[2],inactive
CC=C1C2C=C(C)CC1(N)c1ccc(=O)[nH]c1C2 (centres undefined),Potency,[2],inactive
CCOC(=O)N1c2ccc(C(F)(F)F)cc2[C@@H](N(Cc2cc(C(F)(F)F)cc(C(F)(F)F)c2)C(=O)OC)C[C@H]1CC,Potency,[2],inactive
CN1CC(=O)N2C(Cc3c([nH]c4ccccc34)[C@H]2c2ccc3c(c2)OCO3)C1=O (some centres undefined),Potency,[2],inactive
N=C1SC(=Cc2ccc(-c3ccc4c(c3)C(=O)NC4=O)o2)C(=O)N1c1ccc(Br)cc1,Potency,[2],inactive
C[C@@H](O)[C@H]1C(=O)N2C(C(=O)OCOC(=O)C(C)(C)C)=C(SC3CN(C4=NCCS4)C3)[C@H](C)[C@H]12,Potency,[2],inactive
COc1cc(F)c(C(C)C)cc1-c1ccc(C(F)(F)F)cc1CN1C(=O)O[C@H](c2cc(C(F)(F)F)cc(C(F)(F)F)c2)[C@@H]1C,Potency,[2],inactive
COc1cc(N2CCN(C)CC2)ccc1Nc1nc(N)c(C(=O)c2c(Cl)cccc2Cl)s1,Potency,[2],inactive
NC[C@H]1O[C@H](O[C@@H]2[C@@H](O)[C@@H](O[C@H]3O[C@H](CO)[C@@H](O)[C@H](N)[C@@H]3O)[C@H](N)C[C@@H]2N)[C@H](O)[C@@H](O)[C@H]1O,Potency,[2],inactive
CN(C)N=Nc1nc[nH]c1C(N)=O,Potency,[2],inactive
COc1cc2nccc(Oc3ccc(NC(=O)Nc4ccc(F)cc4F)c(F)c3)c2cc1OC,Potency,[2],inactive
CC[C@H](NC(=O)[C@H](C)NC)C(=O)N1C[C@@H](O)C[C@H]1Cc1c(-c2[nH]c3cc(F)ccc3c2C[C@H]2C[C@H](O)CN2C(=O)[C@H](CC)NC(=O)[C@H](C)NC)[nH]c2cc(F)ccc12,Potency,[2],17.1 µM (active)
Cc1ccc(C(=O)N(CCCN)[C@@H](c2nc3cc(Cl)ccc3c(=O)n2Cc2ccccc2)C(C)C)cc1,Potency,[2],inactive
CC(C)[C@H](O)C(=O)N[C@@H](C)C(=O)N[C@@H]1C(=O)N(C)CCc2ccccc21,Potency,[2],inactive
CC(NCCc1ccc(O)cc1)C(O)c1ccc(O)cc1 (centres undefined),Potency,[2],inactive
CNC(=O)[C@H](Cc1ccccc1)NC(=O)[C@H](CC(C)C)[C@H](CSc1cccs1)C(=O)NO,Potency,[2],inactive
